# From PubChem BioAssay
# VACV Venus inh – inhibitors of vaccinia virus (Venus reporter) | Vaccinia virus Venus reporter expression, fluorescence | Potency, µM (titrated, usually from 36.5 µM), without a hit: at the highest dose activity change, negative = inhibition, hits mostly inhibitors | 330,000 compounds, 0.46% hits; calls by dose curve; tested in A549 cells; note: potency is the fitted concentration of half-maximal effect; nearly all actives have a fitted effect of over 30% in size
# LASV entry inh – inhibitors of Lassa virus binding or cell entry | Potency, µM (highest dose often 37.9 µM), inactives show top-dose activity change, negative = inhibition, actives largely listed as inhibitors | AID 540256 | 300,000 compounds, 1.2% hits | Lassa virus pseudotype entry inhibition, cell reporter; calls by dose curve; tested in HEK293 cells; note: potency is the fitted concentration of half-maximal effect; nearly all actives have a fitted effect of over 50% in size
# HCMV antiviral – inhibitors of human cytomegalovirus. HFF cells, HCMV-luciferase reporter, 72 h; hits give low values. activity change, negative = inhibition, % at 57.5 µM. 410,000 compounds, 4.5% hits. AID 1259415; in the data active = activity change below about -60%; inconclusive = no clear call, values can overlap the other calls; inactive = above about -39%
#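 Cell-based, HFFs, 1000 cells/well, 16 h 37C; cpds in DMSO + HCMV-luc, MOI 1 PFU/cell; 72 h 37C; OneGlo luminescence after 5 min RT; norm. to buffer vs Salinomycin 10uM.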
# MARV entry inh – Marburg virus entry inhibition. Potency, µM (top dose mostly 37.8 µM), for inactives: at the top dose activity change, negative = inhibition, actives largely listed as inhibitors. Marburg virus pseudotyped entry inhibition, cell reporter. AID 540276. 300,000 compounds, 1.8% hits; calls by dose curve; tested in HEK293 cells; note: potency is the fitted concentration of half-maximal effect
# FMDV antiviral – blocks foot and mouth disease virus | Potency, µM (doses to about 57.9 µM), inactives show top-dose activity change, negative = inhibition, actives largely listed as inhibitors | FMDV antiviral cell-based qHTS | 410,000 compounds, 1.2% hits; calls by dose curve; tested in HEK293T cells; note: read-out not given here; potency is the fitted concentration of half-maximal effect; nearly all actives have a fitted effect of over 45% in size
# VACV mCherry inh – vaccinia inhibition (mCherry reporter) | Vaccinia virus mCherry reporter infection, fluorescence | Potency, µM (top dose mostly 36.5 µM), for inactives: top-dose activity change, negative = inhibition, usual class: inhibitors | 310,000 compounds, 0.63% hits | AID 720579; calls by dose curve; tested in A549 cells; note: potency is the fitted concentration of half-maximal effect; nearly all actives have a fitted effect of over 35% in size
# Starred values were filed as active, the others as inactive; i = inactive; ? = inconclusive; . = no result shown; [ ] = another dose, or the depositor's remark. An excerpt weighted towards active compounds, which were near 6.5% of everything screened. % is set by controls: 0 for no effect and ±100 for the full control effect.
SMILES,VACV Venus inh,LASV entry inh,HCMV antiviral,MARV entry inh,FMDV antiviral,VACV mCherry inh
O=c1onc(-c2ccccc2)n1Cc1ccc([N+](=O)[O-])cc1,-8%,.,-75*,.,-11%,?
COC(=O)CC1=C(C(=O)OC)C(c2cccc(OCC(N)=O)c2)C(C#N)=C(N)O1 (stereo not given),4%,2%,-101*,-30%,-10%,-5%
Cc1cc(/C=c2\sc3nc4ccccc4n3c2=O)c(C)n1-c1ccc(C(=O)O)cc1,6%,15%,-37,8%[46.1 µM],-5%,-5%
O=C(Nc1ccc(Oc2ccc3nc(NC(=O)c4ccco4)[nH]c3c2)cc1)Nc1cc(C(F)(F)F)ccc1F,.,7.9µM*,.,.,.,.
Cc1cc(C(=O)Cn2nc(C(=O)O)c3ccccc3c2=O)c(C)n1-c1ccc(OC(F)F)cc1,-16%,.,-66*,.,-20%,-13%
COc1ccc(-c2cc(=O)oc3cc(OC(C)C(=O)NC4CC4)ccc23)cc1 (stereo not given),-5%,.,14,.,-11%,-1%
CC1CCCCN1CCCNC(=O)c1cc(Sc2ccc(Cl)cc2)nc2ccccc12 (stereo not given),-28%,26%[46.1 µM],-21,.,-17%,-28%
COc1ccc(CNC(=O)c2cccc3c(-c4cccc(C(N)=O)c4)coc23)cc1OC,-30%,.,-94*,.,7.9µM*,-4%
CCCn1cnc2c(Sc3c([N+](=O)[O-])ncn3C)nc(N)nc21,?,?,-32,3%,?,?
O=C(Nc1nnc(-c2ccccc2Cl)o1)c1ccc(S(=O)(=O)N2CCCCCC2)cc1,-28%,?,.,?,-25%,-18%
Nc1nnc(SCCCC(=O)c2ccc(F)cc2)s1,-18%,-10%,24,4%,9%,-6%
CCOC(=O)c1ccc(N2CCCCC2)c(NS(=O)(=O)c2ccc(C)cc2)c1,-5%[7.34 µM],?,-86*,7.9µM*,4%,?
COc1ccc(N2Cc3cccc(C(=O)Nc4ccc(Cl)cc4)c3C2=O)cc1,-28%,14%[46.1 µM],-9,-2%[46.1 µM],23%,-24%
COC[C@@H](O)[C@H]1OCc2ccccc2[C@@H]1C=Cc1ccccc1,.,.,.,-37%[14.2 µM],.,.
CNC[C@H](CC1CCCCC1)NC[C@H](CO)NCCc1cccc(C(F)(F)F)c1,20µM*,.,-100*,.,-16%,?
CCOc1cc(C2Nc3ccccc3C(=O)N2Cc2ccco2)ccc1O (stereo not given),-7%,.,.,.,.,19%
CCCCOC(=O)Nc1ccc(N2CCCCC2)cc1,-11%,8.9µM*,145,?,4%,-17%
CCN(CC)C(=O)[C@H]1CC(CC(=O)NCc2cccc(C(F)(F)F)c2)C(=O)N2CCc3c([nH]c4ccc(OC)cc34)[C@]12C (stereo not given in full),?,.,-19,2%,?,10µM*
CCN(CC)CCNC(=S)Nc1ccc2nc(N3CCN(C)CC3)cc(C)c2c1,-27%,?,-16,?,-4%,-16%
NC(=O)CSc1ncnc2c1nnn2Cc1ccc(F)cc1,5%,-18%,-15,?,35µM*,-10%
Cc1nc2sc(-c3ccccc3)cc2c(=O)n1N,.,.,0,.,40µM*,.
CCOC(=O)[C@@]1([C@@H](NC(=O)OC)c2ccco2)CCCC1=O,.,.,.,-9%[14.2 µM],.,.
COc1cc(S(=O)(=O)Nc2ccc3nc(C)sc3c2)ccc1NC(C)=O,.,.,-88*,.,6%,.
CC1(C)CC(N2CCCCC2)=CC(=[N+]2CCCCC2)C1,-1%,?,-95*,?,?,-12%
Cc1ccccc1NC(=O)CSc1nc2nccnc2c(=O)n1CCc1c[nH]c2ccccc12,-6%,-1%[46.1 µM],?,.,-9%,-13%
Cc1nnc(NC(=O)c2ccc(S(=O)(=O)N3CCc4ccccc4C3)cc2)o1,.,.,-39,.,-6%,.
